# The campaign covered roughly 300,000 compounds. About 37,000 (12%) were called active. Cut-off read from the data, not from the text of the source: active = max response mostly above about 13% (no sharp cut-off); inactive = mostly below about 14%. For the sample, actives were picked, then their nearest neighbours and some compounds at random.
# Assay: Cycloheximide Counterscreen for Small Molecule Inhibitors of Shiga Toxin; note: read at 38.3 µM for the half of the compounds with a filed dose; 0% is about no effect
# Conditions: cell reporter, cycloheximide protein synthesis inhibition counterscreen; stronger effect = higher value
row,Compound,max response
1,CN1CCN(/N=C/c2c[nH]c3ccccc23)CC1,0.776% (inactive)
2,O=C(Nc1nnc(SCc2c(Cl)cccc2Cl)s1)c1cccc([N+](=O)[O-])c1,8% (inactive)
3,COc1ccc(C(=O)N[C@H](C(=O)NCc2ccccc2)C(C)C)cc1,1.24% (inactive)
4,O=C(c1cccc(N2CCCC2=O)c1)N1CCOCC1,-1.05% (inactive)
5,c1ccc(-c2ccc3c(c2)NC(C2Nc4cc(-c5ccccc5)ccc4O2)O3)cc1 (stereo unspecified),-0.428% (inactive)
6,CC(C)Oc1ccc(CN2CCC(n3nccc3NC(=O)c3cccnc3)CC2)cc1,2.69% (inactive)
7,CCOC(=O)C1=C(CN2CCCCCC2)NC(=O)NC1c1cccc([N+](=O)[O-])c1 (stereo unspecified),-4.55% (inactive)
8,CC(C)(C)C1CCc2c(sc3nc(SCC(N)=O)nc(N)c23)C1 (stereo unspecified),28.1% (active)
9,COc1cccc(/C=N\Nc2nncc(-c3ccccc3)n2)c1,6.58% (inactive)
10,COc1ccc(-c2csc(NC3OC(=O)c4ccccc43)n2)cc1 (stereo unspecified),20% (active)
11,Cc1ccccc1Nc1scc(-c2ccc(Br)cc2)[n+]1-c1ccccc1C,12.1% (inactive)
12,Cc1ccc(-n2nc(C)c(/C=N/NC(=O)c3cccs3)c2Cl)cc1,41.5% (active)
13,CC(C)CN(C(=O)c1cccc(S(=O)(=O)N2CCCCC2)c1)C1CCS(=O)(=O)C1 (stereo unspecified),-3.21% (inactive)
14,CCOC(=O)/C(C#N)=C/c1ccc(N2CCCCC2)cc1,40.9% (active)
15,COc1ccc(N(C(=O)c2cccnc2)S(=O)(=O)c2ccc(OC)c(OC)c2)cc1,1.15% (inactive)
16,Cc1ccc2nc(-c3cccc(Br)c3)cc(C(=O)Nn3cnnc3)c2c1,7.61% (inactive)
17,O=C(NNC(=O)C1CCCC1)c1ccc(F)cc1,-5.73% (inactive)
18,Cc1cccc(NC(=O)C2CCCN(C(=O)Nc3ccc(F)cc3)C2)c1C (stereo unspecified),-3.65% (inactive)
19,COc1ccc(-c2n[nH]c3c2CN(C(=O)c2ccc(F)cc2)CC3)cc1,9.17% (inactive)
20,O=C(c1ccco1)N1CCN=C1SCc1cccc(Cl)c1,-6.49% (inactive)
21,O=C(CNc1cccc(S(=O)(=O)N2CCCCC2)c1)Nc1ccccc1F,-2.83% (inactive)
22,COc1ccc(C(=O)Nc2ccccc2C(=O)NCc2ccco2)cc1,-2.2% (inactive)
23,Cc1ccc(NC(=S)N/N=C2/CCCc3c(C)cc(C)cc32)cc1,-1.84% (inactive)

row,Compound,max response
1,COc1ccc(NC(=O)CSCc2ccc([N+](=O)[O-])cc2)cc1OC,-3.9% (inactive)
2,CCC(=O)/C(=C(/O)c1ccccc1)c1nc2ccccc2[nH]1,31% (active)
3,CCCCOc1ccc(C(=O)NCc2ccncc2)cc1,4.92% (inactive)
4,COc1cccc(N(CC(=O)N2CCc3ccccc3C2)S(C)(=O)=O)c1,-1.63% (inactive)
5,Cc1cc(C)cc(N(CCC#N)C(=O)CN2C(=O)NC3(CCCC3)C2=O)c1,1.6% (inactive)
6,COc1ccc(-c2nnc(SCc3cccnc3)o2)cc1,30.9% (active)
7,COc1ccccc1N1CCN(S(=O)(=O)CCNC(=O)c2ccc(OC(C)C)cc2)CC1,-4.03% (inactive)
8,COc1ccc(-n2nnnc2SCc2nc(N)nc(N3CCOCC3)n2)cc1,-3.81% (inactive)
9,Nc1nnc(SCC(=O)Nc2ccc3nc(SCC(=O)Nc4ccccc4)sc3c2)s1,33.9% (active)
10,Cc1ccc(S(=O)(=O)N(C)c2nc3ccccc3n3c(C(C)C)nnc23)cc1,1.55% (inactive)
11,CCOC(=O)c1c(S(=O)(=O)Nc2ccc(CN3CCC(C)CC3)cc2)c(C)n(C)c1C,-1.22% (inactive)
12,Cc1ccc2[nH]c(=O)c(CN3CCCCC3)c(-c3ccccc3)c2c1,-4.55% (inactive)
13,C=CCC1(CC=C)CCCN1C(=O)c1cc(COc2ccc(-n3cncn3)cc2)on1,7.87% (inactive)
14,COc1ccccc1OCCNC(=O)CCNC(=O)c1ccccc1Cl,5.13% (inactive)
15,COc1ccc(NC(=O)C(=O)NCC(=O)Nc2cccc(C(F)(F)F)c2)cc1,-1.93% (inactive)
16,CCc1ccc(OCC(=O)N(Cc2ccccc2)C2CCS(=O)(=O)C2)cc1 (stereo unspecified),-3.33% (inactive)
17,COc1ccc(N2C(=O)C(CC(=O)Nc3ccccc3)N(Cc3ccc(OC)c(OC)c3)C2=O)cc1 (stereo unspecified),14.6% (inactive)
18,CCN(C(=O)Cc1c(C(=O)O)n(CC)c2ccccc12)c1ccccc1C,-1.37% (inactive)
19,O=C(Nc1n[nH]c(C(F)(F)F)n1)c1cccs1,-2.4% (inactive)
20,CCC1(CC)NC(=O)N(CC(=O)OCC(=O)NC(=O)c2ccccc2)C1=O,-1.66% (inactive)
21,Cc1cc(C)cc(Oc2nc3c(C)cccn3c(=O)c2/C=C(\C#N)C(=O)NC2CCS(=O)(=O)C2)c1 (stereo unspecified),-2.61% (inactive)
22,CCN(/N=C/c1ccc(N(C)C)cc1)c1nc2ccccc2[nH]1,5.84% (inactive)
23,CCc1ccc(C(=O)CSc2nnc(C)c(=O)[nH]2)cc1,1.57% (inactive)

row,Compound,max response
1,Cc1ccc2c(c1)C1CN(C)CCC1N2C(=S)Nc1ccc(Cl)cc1Cl (stereo unspecified),-1.23% (inactive)
2,CCN(CC)C(=O)Oc1ccc(Br)cc1C(=O)Nc1ccc(F)c(Cl)c1,11% (inactive)
3,COc1ccc(-c2nn(-c3ccccc3)cc2C(=O)Nc2nc(CC(C)=O)ns2)cc1,9.17% (inactive)
4,O=c1nc(N/N=C/c2ccco2)cn[nH]1,35.1% (active)
5,Cc1cc2c(cc1S(=O)(=O)NCc1ccc(Cl)cc1)OCC(=O)N2,1.87% (inactive)
6,COc1cc(/C=N/NC(=O)Nc2ccccc2)ccc1OCCOc1ccccc1C,-1.6% (inactive)
7,COCCCNc1nc2ccccc2nc1NS(=O)(=O)c1ccc(F)cc1,-1.37% (inactive)
8,Clc1ccc(Cc2nnc(-c3cccs3)o2)cc1,32.7% (active)
9,C=CCN1C(=NC(=O)COc2ccccc2)SC2CS(=O)(=O)CC21 (stereo unspecified),-13.1% (inactive)
10,CCCCn1ccnc1C(=O)c1cccc(S(=O)(=O)N2c3ccccc3CC2C)c1 (stereo unspecified),-2.53% (inactive)
11,CN(C)c1ccc(CNC2C3CC4CC(C3)CC2C4)cc1 (stereo unspecified),-2.32% (inactive)
12,O=C(NCCN1CCN(C(=O)c2cccc([N+](=O)[O-])c2)CC1)C(=O)NCc1ccc(Cl)cc1,1.34% (inactive)
13,Cc1ccccc1Nc1nc(N)nc(CSc2nnc3ccccn23)n1,13.9% (active)
14,O=[N+]([O-])c1ccccc1SNc1ccccn1,0.9% (inactive)
15,Cn1c(=O)c2c(nc(OCc3cccnc3)n2Cc2ccccc2)n(C)c1=O,14.9% (active)
16,O=C(CC1C(=O)NCCN1C(=O)c1ccc([N+](=O)[O-])cc1)Nc1cccc(Cl)c1 (stereo unspecified),5.86% (inactive)
17,Nc1nc(-c2ccccc2)cc(-c2ccccc2)n1,21% (active)
18,O=C1CSC(=S)N1c1ccc(Cl)c(Cl)c1,3.61% (inactive)
19,CC(=O)Nc1cccc(/C(C)=N/NC(=O)c2c(-c3ccccc3Cl)noc2C)c1,0.404% (inactive)
20,O=C(Nc1ccc(CN2CCOCC2)cc1)c1cc(Cl)ccc1Cl,-1.65% (inactive)
21,COc1ccc(CN2CCCC(C(=O)N3CCCCC3)C2)cc1 (stereo unspecified),-1.73% (inactive)
22,O=C(NC1CCCC1)c1ccc(Br)s1,19.5% (active)
23,CCCc1nc2c(c(=O)c3ccccc3n2C)c(=O)n1-c1cc(C)cc(C)c1,-0.943% (inactive)

row,Compound,max response
1,COc1ccc(CNC(=O)CN(Cc2ccccc2Cl)C(=O)c2csnn2)cc1,-2.08% (inactive)
2,O=C(Cn1c(-c2cscn2)nc2ccccc21)Nc1ccc(Cl)cc1,-2.37% (inactive)
3,Cc1ccc(C(=O)N/C(=C/c2ccc(-c3cccc([N+](=O)[O-])c3)o2)C(=O)NCCCN(C)C)cc1,-1.07% (inactive)
4,NS(=O)(=O)c1ccc(NC(=S)Nc2ccc(Br)c(Cl)c2)cc1,-1.56% (inactive)
5,O=C(/C=C/c1ccc2c(c1)OCO2)NCc1cn2cc(Cl)ccc2n1,2.11% (inactive)
6,O=C(Cc1c(O)c2ccccc2[nH]c1=O)NCc1ccccc1,-2.53% (inactive)
7,O=C(/C=C\c1ccc2c(c1)OCO2)NC1(C(=O)Nc2ccc3c(c2)OCCO3)CCCCC1,-4.38% (inactive)
8,COC(=O)c1nc(NC(=O)c2ccc(C(C)(C)C)cc2)n[nH]1,4.76% (inactive)
9,CCOC(=O)C(CC)Sc1ncnc2c1nnn2-c1ccc(F)cc1 (stereo unspecified),-1.76% (inactive)
10,COc1c(C)cc(C(=O)C2CCCN(S(=O)(=O)c3c(C)noc3C)C2)cc1C (stereo unspecified),5.32% (inactive)
11,COc1ccc(S(=O)(=O)N(C)CC(=O)NCCCN2CCOCC2)cc1Cl,-1.58% (inactive)
12,Nn1c(SCc2ccccc2)nnc1C1CCCCC1,38.2% (active)
13,Cc1ccc(/C=N/NC(=O)CNC(=O)COc2ccccc2)o1,-7.97% (inactive)
14,COC(=O)c1ccccc1NC(=O)CSc1n[nH]c(-c2ccncc2)n1,-2.03% (inactive)
15,O=C(COc1ccc2c3c(c(=O)oc2c1)CCC3)NC1CCCCC1,1.97% (inactive)
16,COc1cc(NC(=O)c2ccccc2)c(OC)cc1NC(=O)Cc1ccccc1,-0.835% (inactive)
17,Cc1ccc(N(C(=O)C(F)(F)F)C(C(=O)NC2CCCCC2)c2ccncc2)cc1C (stereo unspecified),-3.75% (inactive)
18,C=CCn1c(C)cc(C2=NNC(=NCC)SC2)c1C,-12% (inactive)
19,COC(=O)c1cc(S(=O)(=O)N2CCC(C(N)=O)CC2)oc1C,-3.53% (inactive)
20,Cc1ccc(C(=O)c2c(NC(=O)c3ccncc3)sc3c2CCCC3)cc1,-4.15% (inactive)
21,Fc1ccc2[nH]c3c(N4CCN(Cc5ccc6c(c5)OCO6)CC4)ncnc3c2c1,-4.86% (inactive)
22,COc1ccc(NC(=O)c2ccc(OC)cc2)cc1,45.1% (active)

# From PubChem BioAssay AID2314 (National Center for Advancing Translational Sciences (NCATS), 2010)
